# “And” between values parts separate entries of the source, which are not always exact repeats. Equal values may be shown once. The campaign covered roughly 1,000 compounds. About 250 (25%) were called active. Roughly 31% stayed inconclusive and do not appear here. A selection follows. Measured potencies and affinities stand elsewhere. Values without a mark were called inactive. The rule behind the calls is not given here.
# Experiment: compound activity on host-cell Toxoplasma growth – dose response (AID 1259420);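 note: host cells were HeLa; final incubation lasted 72 hours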
# Settings: Toxoplasma gondii growth in host cells, no IFN-gamma
smiles,measurement,setting,value
Cc1ccccc1-c1ccc(C2[C@@H]3CN(Cc4cocn4)C[C@H]2N3)cc1 (stereo not given in full),max activity,at 19.5 µM unless noted,20.2%
COCC1COCCC12CCN(C(=O)c1ccc(C)nc1)CC2 (stereo not given),max activity,at 19.5 µM unless noted,6.91% [at 2.6 µM]
CCCN(C/C=C/I)C1CCc2cccc(O)c2C1 (stereo not given),max activity,at 19.5 µM unless noted,15.1%
CC(C)NC(=O)N1CC(=O)N2[C@@H](CO)[C@H](c3ccc(/C=C/c4ccccc4)cc3)[C@@H]2C1,max activity,at 19.5 µM unless noted,-13.4% [at 0.16 µM]
O=C(C1CCOCC1)N1CC(=O)N2[C@H](C1)[C@H](c1ccc(/C=C/c3ccccc3)cc1)[C@@H]2CO,max activity,at 19.5 µM unless noted,-15.6% [at 2.6 µM]
CC1=NN(C2CCS(=O)(=O)C2)C(=O)C1(Sc1ccccc1)Sc1ccccc1 (stereo not given),max activity,at 19.5 µM unless noted,14.4% [at 10 µM]
CC(C)CC#Cc1ccc([C@H]2[C@@H](CO)N3C(=O)CN(C(=O)c4cccc(F)c4)C[C@@H]23)cc1,max activity,at 19.5 µM unless noted,25.4%
CC(C)C#Cc1ccc([C@@H]2[C@@H](CO)N(C(=O)c3cccc(F)c3)[C@H]2C#N)cc1,max activity,at 19.5 µM unless noted,-12.4% [at 10 µM]
O=C(CC1CC1)N[C@H]1CN(C(=O)c2ccoc2)C[C@@H]2CCCO[C@H]21,max activity,at 19.5 µM unless noted,-10.1% [at 10 µM]
CCc1c(C)sc2c1CCN(Cc1nc(-c3cccc(C)c3)oc1C)C2c1ccccc1 (stereo not given),max activity,at 19.5 µM unless noted,-7.44% [at 0.08 µM]
O=C1CNC[C@@H]2[C@@H](c3ccc(C#Cc4cccnc4)cc3)[C@@H](CO)N12,max activity,at 2.6 µM,9.41%
same,max activity,at 10 µM,-13%
CC(C)(O)C#Cc1cccc(-c2n[nH]c(Cc3ccccc3)n2)c1,max activity,at 19.5 µM unless noted,21.1%
CCc1ccc(S(=O)(=O)N2CCC3(CC2)NCCN=C3NCc2cc(F)cc(F)c2)cc1,max activity,at 19.5 µM unless noted,-11.1% [at 0.08 µM]
O=S(=O)(c1ccc2c(c1)CCCC2)N1CCC2(CC1)NCCN=C2NCc1ccc2c(c1)OCO2,max activity,at 19.5 µM unless noted,-6.04% [at 0.08 µM]
Cc1ccc(CNC2=NCCNC23CCN(S(=O)(=O)c2ccc(Cl)s2)CC3)cc1,max activity,at 19.5 µM unless noted,-6.39% [at 2.6 µM]
Cc1cccc(CNC2=NCCNC23CCN(S(=O)(=O)c2ccc4c(c2)CCCC4)CC3)c1,max activity,at 19.5 µM unless noted,-9.87%
CCc1ccccc1-c1cccc(-n2cnnc2)c1,max activity,at 19.5 µM unless noted,23.8% [at 10 µM]
CCc1cc(C(=O)Nc2ccc(C)cc2-c2cc(C)[nH]n2)c2c(C)noc2n1,max activity,at 19.5 µM unless noted,-5.68% [at 5 µM]
CN(C)CCN1CCOCC2(CCCN(C(=O)c3ccc4cc[nH]c4c3)C2)C1 (stereo not given),max activity,at 19.5 µM unless noted,-5.04% [at 2.6 µM]
COCC1CN(Cc2cc(C)on2)Cc2c1cnn2CC1CC1 (stereo not given),max activity,at 19.5 µM unless noted,-5.27% [at 10 µM]
COc1ccc(-n2c(C)c([N+](=O)[O-])c3ccc(O)cc32)cc1,max activity,at 19.5 µM unless noted,7.23% [at 1.2 µM]
COc1ccc(S(=O)(=O)N2CCCCN3[C@H](C2)[C@@H](c2ccc(C#CCC(C)C)cc2)[C@@H]3CO)cc1,max activity,at 19.5 µM unless noted,29.4% [at 10 µM]
COCCC(=O)C1Cc2nc(-c3ccccc3)sc2N1CC1CC1 (stereo not given),max activity,at 19.5 µM unless noted,-9.12% [at 0.3 µM]
O=C(C1CCCCC1)N1C[C@@H]2N[C@H](C1)C2c1ccc(-c2ccccc2F)cc1 (stereo not given in full),max activity,at 19.5 µM unless noted,13.7% [at 2.6 µM]
C=CCN1C(=O)CC[C@H]2[C@@H]1CCN2S(=O)(=O)CC,max activity,at 19.5 µM unless noted,-17.5% [at 10 µM]
CCCNC(=O)N1C[C@@H]2N[C@H](C1)C2c1ccc(-c2ccc(OC)cc2)cc1 (stereo not given in full),max activity,at 19.5 µM unless noted,11.6% [at 21 µM]
Cc1ccc(CN2CC3CN(Cc4cccc(F)c4)CC3C2)s1 (stereo not given),max activity,at 19.5 µM unless noted,-13.6% [at 1.2 µM]
Cc1cnc(N2CCC3(CCN(CC4CC4)C3=O)CC2)nc1,max activity,at 19.5 µM unless noted,-10.4%
COCC#Cc1ccc([C@@H]2[C@@H](CO)N3C(=O)CN(C(=O)c4ccncc4)C[C@@H]23)cc1,max activity,at 19.5 µM unless noted,-8.48% [at 10 µM]
CC(C)[C@H](CO)Nc1nc(Nc2ccc(C(=O)O)c(Cl)c2)c2ncn(C(C)C)c2n1,max activity,at 19.5 µM unless noted,-10.3% [at 10 µM]
O=C(NCc1ccccc1)C1CC2(CO1)CN(C(=O)c1ccc(F)cc1)c1ccccc12 (stereo not given),max activity,at 19.5 µM unless noted,-16.3% [at 10 µM]
O=C1N(CC2CC2)CCC12CCCN(Cc1cncc(Cl)c1)CC2 (stereo not given),max activity,at 19.5 µM unless noted,-16.7% [at 10 µM]
N#C[C@@H]1N[C@H](CO)[C@H]1c1ccc(-c2cccc(F)c2)cc1,max activity,at 19.5 µM unless noted,13.1%
O=C(Nc1ccc(F)cc1)N1CC(=O)N2[C@@H](CO)[C@@H](c3ccc(C4=CCCC4)cc3)[C@@H]2C1,max activity,at 19.5 µM unless noted,14.9%
CS(=O)(=O)N1CCN(C2CCOCC2)CC(C(=O)O)C1 (stereo not given),max activity,at 19.5 µM unless noted,-14.9% [at 5 µM]
COc1ccc(-c2nc(CN(c3ccccc3OC)S(=O)(=O)c3ccccc3)c(C)o2)cc1,max activity,at 19.5 µM unless noted,-9.94% [at 0.6 µM]
CCOc1ccc(-c2nc(CN(c3ccc(OC)cc3)S(=O)(=O)c3cccs3)c(C)o2)cc1,max activity,at 19.5 µM unless noted,18.6% [at 10 µM]
CC(C)Oc1ccc(NC(=O)c2nc3c(n2C(C)C)CCN(C(=O)c2ccccc2)C3)cc1,max activity,at 19.5 µM unless noted,12.7% [at 0.08 µM]
CCOC(=O)c1nn(Cc2ccccc2)c2c1CN(C(=O)CN1CC(c3ccccc3)CC1=O)CC2 (stereo not given),max activity,at 19.5 µM unless noted,-13.6%
O=C(C1CCOCC1)N1CC(=O)N2[C@@H](CO)[C@@H](c3ccc(C#CC4CCCCC4)cc3)[C@@H]2C1,max activity,at 19.5 µM unless noted,14.6%
CC(C)C#Cc1ccc([C@H]2[C@@H](CO)N3C(=O)CN(C(=O)NC4CCCC4)C[C@H]23)cc1,max activity,at 19.5 µM unless noted,-5.62% [at 10 µM]
Cc1nc2ccccc2n1CC(O)Cn1c2ccccc2c2ccccc21 (stereo not given),max activity,at 19.5 µM unless noted,-12.4%
O=C(Cc1cccnc1)N1CC(=O)N2[C@H](CO)[C@H](c3ccc(C#CC4CCCCC4)cc3)[C@H]2C1,max activity,at 19.5 µM unless noted,-8.11% [at 0.3 µM]
CN(C)C(=O)COCc1cncc2c1CCN(c1ccccn1)C2,max activity,at 19.5 µM unless noted,-8.88% and 11.8%
Cc1ccccc1S(=O)(=O)N1CCCCN2[C@H](C1)[C@H](c1ccc(C#CCN(C)C)cc1)[C@@H]2CO,max activity,at 19.5 µM unless noted,20.9% [at 10 µM]
Clc1ccccc1CSc1nc(NC2CCCCC2)c2ccccc2n1,max activity,at 19.5 µM unless noted,12.5%
CS(=O)(=O)N1CC(=O)N2[C@H](CO)[C@@H](c3ccc(Br)cc3)[C@H]2C1,max activity,at 19.5 µM unless noted,4.03%
COc1cccc(-c2ccc(C3[C@H]4CNC[C@@H]3N4C(=O)NC3CCCCC3)cc2)c1 (stereo not given in full),max activity,at 19.5 µM unless noted,28.1%
COc1cccc(-c2ccc(C3[C@H]4CNC[C@@H]3N4CC3CCCCC3)cc2)c1 (stereo not given in full),max activity,at 19.5 µM unless noted,15.2%

# From PubChem BioAssay AID1259420 (Broad Institute, 2018)
